# Shown are actives, neighbours in structure and some others; about 2.9% of the full set was active somewhere.
# Nrf2 activator – activates Nrf2 signaling; AREc32 ARE-luciferase reporter (MCF7-derived line), luminescence, 24 h; 410,000 compounds, 0.31% hits; AID 624171; Potency, µM (highest dose often 46.1 µM), for inactives: at the highest dose activation, most hits filed as activators; note: % of control where 0% means no effect; nearly all actives have a fitted effect of over 65% in size
#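 Steps: seed AREc32_Fluc cells (1000/well, 5% FBS OPTI-MEM); incubate overnight at 37 deg C; add 23 nL compound; incubate 24 hr; add Steady-Glo; hold 30 min RT; read luminescence.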
# ATXN viability – cell viability loss in ATXN counter-screen. AID 651635. 400,000 compounds, 0.49% hits. Potency, µM (top dose mostly 56.7 µM), actives largely listed as cytotoxic. S2 cells (HEK-293 line with an ATXN2-luciferase reporter) viability, CellTiter-Fluor protease fluorescence, 24 h; note: nearly all actives have a fitted effect of over 40% in size
# Nrf2 block – inhibitors of Nrf2 signaling; AID 504444; Potency, µM (series often up to 46 µM), for inactives: at the highest dose activity change, negative = inhibition, actives largely listed as inhibitors; A549 ARE-Fluc reporter, luciferase luminescence, 18-24 h; 360,000 compounds, 2.1% hits; note: % is set by controls: 0 for no effect and ±100 for the full control effect; nearly all actives have a fitted effect of over 60% in size
#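 A549 ARE_Fluc cells, 5000/well, 5% FBS OPTI-MEM; compounds in dose-response, 18-24 h at 37 °C/5% CO2; CellTiter-Fluor viability read (Ex 405/Em 525), then BugLite luciferase luminescence = Nrf2 activity.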
# A549 viability – kills or reduces viability of A549 cells in Nrf2 counter-screen; A549 ARE-Fluc cells, CellTiter-Fluor viability, 18-24 h; Potency, µM (top dose mostly 46 µM), without a hit: top-dose activity change, negative = cytotoxicity, hits mostly inhibitors; 390,000 compounds, 0.16% hits; AID 504648; note: % is set by controls: 0 for no effect and ±100 for the full control effect
#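 A549 ARE_Fluc cells in 5% FBS OPTI-MEM were exposed to compounds in concentration-response for 18-24 h at 37 deg C. Viability was read by CellTiter-Fluor fluorescence (Ex 405/Em 525) after 30 min, before the luciferase read.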
# ATXN2 expr inh – inhibitors of ATXN2 expression | HEK-293 ATXN2-luciferase reporter, luminescence, 24 h | 360,000 compounds, 0.72% hits | Potency, µM (titrated, usually from 57 µM), for inactives: at the top dose activity change, negative = inhibition, usual class: inhibitors; note: % is set by controls: 0 for no effect and ±100 for the full control effect; nearly all actives have a fitted effect of over 55% in size
#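 qHTS (up to 57 uM final) was run with 24 h compound exposure of reporter cells at 37 °C. Each well was multiplexed: SteadyGlo luminescence measured ATXN2-luciferase expression after a fluorogenic Gly-Phe-AFC viability readout (25 uM final).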
# Starred values were filed as active, the others as inactive; i = inactive; ? = inconclusive; / = no result given; [ ] = dose if it differs, or a comment. Calls come from the whole dose curve; as a rule, active = well fitted curve in the direction sought with a large enough effect; inconclusive = small, poorly fitted or top-dose-only effect, or another doubt; inactive = no such curve, though single readings can be large; an effect the other way counts as inactive or inconclusive. Potency is the fitted concentration of half-maximal effect.
SMILES,Nrf2 activator,ATXN viability,Nrf2 block,A549 viability,ATXN2 expr inh
O=C(COc1ccccc1/C=C1\SC(=S)NC1=O)Nc1ccc(F)cc1,?,?,23µM*,?,?
CSc1nc(Oc2ccc(C)cc2)cc(C(F)(F)F)n1,0%,i,/,4%,-21%
CCOC(=O)C1=C(c2ccccc2)NC(SCC(=O)Nc2cccc(C)c2)=C(C#N)C1c1ccco1 (stereo not drawn),1%,i,?,13µM*,-21%
Cc1ccc(C(O)(COC(=O)C(C)C)COC(=O)C(C)C)c(O)c1,22%,i,0%,0%,-3%
COC(=O)c1ccsc1NC(=O)CS(=O)(=O)c1ccccc1,-1%,i,-13%,-1%,2%
COc1ccc(N2CCN(C(=O)CSc3nnnn3C3CC3)CC2)cc1,0%,i,6%,0%,-2%
CCn1c(CN2CCN(C)CC2)nc2cc(NC(=O)c3cc(OC)c(OC)c(OC)c3)ccc21,13%,?,-8%,-1%,-3%
FC(F)(F)c1ccc(C2[C@H]3CN(Cc4ccc(-c5ccccc5)cc4)[C@H](c4ccccc4)C34CC2(c2cccnc2)C4)cc1 (stereo partly drawn),5%,i,16%,-3%,8%
Cn1nc(-c2ccncc2)nc2c(=O)n(C)c(=O)nc1-2,/,/,2.3µM*,2.9µM*,/
N#CC1=C(SCc2ccccc2)NC(=O)CC1c1ccc(O)cc1 (stereo not drawn),0%,i,-24%,-1%,-9%
CCc1ccc(CN(Cc2ccco2)c2cnc(S(C)(=O)=O)nc2C(=O)Nc2ccccc2Cl)cc1,5%,i,17%,3%,16%
CCOc1cccc(C(=O)NC(c2ccccc2)C(C)C)c1 (stereo not drawn),0%,i,-16%,0%,-1%
CC(=O)N1[C@@H]2CC3C4CC=C5C[C@@H](O)CC[C@]5(C)C4CC[C@]3(C)[C@@]21C(C)=O (stereo partly drawn),0%,i,4%,21%,5%
O=C(Nc1ncc2c(n1)-c1ccccc1CC2)c1ccccc1,7.9µM*,i,6%,-3%,1%
Cc1ccc(CNC(=O)c2ccccc2N(C)S(C)(=O)=O)cc1,0%,i,6%,4%,10%
FC(F)(F)c1nc(N2CCCC2)ncc1-c1nnnn1-c1ccc(Cl)cc1,3%,i,13µM*,-13%,-26%
N#Cc1c(N)nc(SCc2ccncc2)c(C#N)c1-c1cccs1,6%,?,23µM*,-17%,?
CCn1c(-c2ccccc2)c(C(=O)CCl)c2ccccc21,0%,4µM*,-25%,0%,/
CCN(C(=O)CSc1ncnc2sc(C)c(C)c12)C1CCS(=O)(=O)C1 (stereo not drawn),0%,i,13µM*,-1%,-30%
O=C(CCc1nc2ccccc2c(=O)[nH]1)Nc1nc(-c2cccs2)cs1,10µM*,i,2%,-1%,24%
CCCCn1c(SCC(=O)Nc2ccc3c(c2)OCCO3)nnc1C(CC)N(C)C (stereo not drawn),0%,i,?,6%,/
C=CCSc1nnc2c(n1)OC(C)=Nc1ccc(Br)cc1-2,20%,i,2%,6%,/
Cc1nnc(SCC(=O)N2CCOCC2)c2ccccc12,?,i,9.2µM*,1%,15%
O=C(N/N=C/c1ccccc1)c1n[nH]c2c1CCCC2,-1%,i,?,-20%,?
COc1ccc(CCN(Cc2cc3cc(C)cc(C)c3nc2Cl)C(=O)C2CC2)cc1,-1%,i,16µM*,-21%,-18%
SMILES,Nrf2 activator,ATXN viability,Nrf2 block,A549 viability,ATXN2 expr inh
Cc1cc(N/N=C/c2c(O)ccc3ccccc23)nc(-c2ccccc2O)n1,7.1µM*,i,?,?,?
CCOC(=O)[C@H]1[C@H]2COc3ccc(Br)cc3[C@H]2N2C(=O)CN(Cc3ccc(Cl)cc3)C(=O)[C@@]12C,5%,i,26µM*,-12%,-25%
Cn1nnnc1Sc1ncnc2scc(-c3ccc4c(=O)ccoc4c3)c12,/,/,16µM*,?,/
O=C(Cc1ccccc1)N/N=C/c1ccc([N+](=O)[O-])s1,0%,i,21µM*,?,-31%
CC(C)NC(=O)C1CCN(S(=O)(=O)c2ccc(N3CCCC3=O)cc2)CC1,1%,i,-3%,0%,0%
CSc1ccc(CN2CCN(Cc3ccc([N+](=O)[O-])cc3)CC2)cc1,4%,?,8.2µM*,-11%,-13%
CC[C@H](C)[C@@H]1NC(=O)[C@@H](CC(C)C)NC(=O)[C@H](C(C)C)NC(=O)[C@H]2CSSC[C@H](NC1=O)C(=O)N2,-3%,?,/,/,0.79µM*
COc1ccc(-c2nc(Cn3c(SCc4cccc(C(F)(F)F)c4)nc4cccnc43)c(C)o2)cc1OC,-1%,/,23µM*,-19%,/
CSc1nc(Cl)c(Cc2ccc(OC(C)C)cc2)c(N(C)C)n1,2%,i,?,14%,-15%
CC1C(=O)N(Cc2cn(CCC3OCCCO3)nn2)CCS(=O)(=O)N1Cc1ccc(-c2ccc(Cl)c(Cl)c2)cc1 (stereo not drawn),-3%,25µM*,/,/,25µM*
COc1ccc(/C=C/C(O)=C2/C(=O)N(C)C3(C)CC2c2ccccc2O3)cc1 (stereo not drawn),1%,i,29µM*,?,?
CC1(C)OC2CC3C4CCC5=CC(=O)CCC5(C)C4(F)C(O)CC3(C)C2(C(=O)CO)O1 (stereo not drawn),1%,i,0.0052µM*,-7%,-17%
O=C(Cn1ncc2c([nH]c3ccccc32)c1=O)Nc1cccc(C(F)(F)F)c1,0%,i,?,-2%,17%
Cc1cc2nc(-c3ccc(SCc4ccccc4C#N)nc3)[nH]c2cc1C,0%,?,-7%,-8%,-2%
CS(=O)(=O)c1ccc(C(=O)Nc2cc(S(C)(=O)=O)ccc2Cl)cc1,2%,i,-22%,5%,-1%
O=C(C1CCC(CNc2nc(=S)[nH]c3ccccc23)CC1)N1CCN(c2ccccn2)CC1 (stereo not drawn),0%,i,16µM*,?,-25%
c1ccc(-c2c[n+]3c(n2-c2ccccc2)SCC3)cc1,0%,i,?,12%,-17%
Cc1nc(NS(=O)(=O)c2ccccc2)sc1C(=O)NNS(=O)(=O)c1ccccc1,0%,i,-1%,0%,28%
CCOc1ccccc1-c1nc(CN2CCN(C(=O)c3ccco3)CC2)c(C)o1,0%,i,-1%,4%,-7%
CC(=O)Oc1ccccc1/C=C/c1ccc2ccccc2[n+]1C,11µM*,?,?,?,/
O=C1/C(=C/c2cccs2)SC(=S)N1c1ccccc1,2%,?,10µM*,?,-5%
NS(=O)(=O)c1ccc(N=Nc2c(-c3ccccc3)[nH]n(-c3nc(-c4ccccc4)cs3)c2=O)cc1,2%,i,4.6µM*,?,?
COc1ccc(Cl)cc1NC(=S)Nc1ccccc1F,26%,i,-1%,2%,5%
CC1CN(c2ccc([N+](=O)[O-])c(NCCOc3ccccc3)c2)CC(C)N1 (stereo not drawn),10%,?,2%,5%,?
COCCC(=O)N1CCC(Oc2ccc(C(=O)NCc3cc(C)n(C)n3)cc2)CC1,-2%,i,7%,-3%,2%
